Results on 21 compounds are retold here after PubChem BioAssay (NCATS).

Results filed as inconclusive are left out. Unmarked numbers belong to inactive results. Active and inactive are the calls of the source. Calls follow the shape of the dose curve; as a rule, active = well fitted curve in the direction sought with a large enough effect; inconclusive = small, poorly fitted or top-dose-only effect, or another doubt; inactive = no such curve, though single readings can be large; an effect the other way counts as inactive or inconclusive. Numbered stars: 1 amine (or outer) side, 2 acyl side, 3 side chain; on linkers, the order of the positions; unused ones are H or OH. Bridge positions count the residues as written; N and C are the ends. Square brackets hold non-standard residues; d marks the D form. Peptide text beside a SMILES is read from it. I, II: the chains in the order shown. Actinocin(9to1) = Cc1c2oc3c(C)ccc(C(=O)[*:1])c3nc-2c(C(=O)[*:2])c(N)c1=O; NMeV = CN[CH](C(=O)O)C(C)C; Sar = CNCC(=O)O

Assay [1] in a line: Quantitative highthroughput screen to assess conditional lethalithy of NOMO1 cells grown in RPMI1640 with dialyzed fetal bovine serum (RPMI+ds) (AID 1963877). Also: nearly all actives have a fitted effect of over 30% in size.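 As to viability: series mostly up to about 46 µM; 100% = DMSO control wells and 0% = empty wells.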 Put shortly:
(§1)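 Each medium arm—HPLM with 10% dialyzed FBS, or RPMI1640 with 5 mM glucose and 10% untreated or dialyzed FBS—was screened against an 11-point, 3-fold compound titration for 48 h at 37 °C, with CellTiter-Glo luminescence as endpoint.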

A short description of assay [2]: Quantitative highthroughput screen to assess conditional lethalithy of NOMO1 cells grown in Human Plasma-Like Medium with dialyzed fetal bovine serum (HPLM+ds) (AID 1963878). Also: nearly all actives have a fitted effect of over 35% in size.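 As to viability: 100% = DMSO wells and 0% = empty wells on each plate.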 Put shortly:
as §1

Assay [3] can be described thus: Quantitative highthroughput screen to assess conditional lethalithy of P12 Ichikawa cells grown in Human Plasma-Like Medium with dialyzed fetal bovine serum (HPLM+ds) (AID 1963879). Also: nearly all actives have a fitted effect of over 35% in size. As to viability: series mostly up to about 46 µM. To be noted: Potency: viability. The procedure, abridged: as §1
The nature of assay [4]: Quantitative highthroughput screen to assess conditional lethalithy of P12 Ichikawa cells grown in RPMI1640 with dialyzed fetal bovine serum (RPMI+ds) (AID 1963880). Also: nearly all actives have a fitted effect of over 35% in size.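 As to viability: 100% = DMSO wells and 0% = empty wells on each plate.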 Conditions: Potency: P12-Ichikawa viability. The procedure, abridged:
as §1

Assay [5] in a line: Quantitative highthroughput screen to assess conditional lethalithy of P12 Ichikawa cells grown in RPMI1640 with untreated serum (RPMI+s) (AID 1963881). Also: nearly all actives have a fitted effect of over 35% in size.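 As to viability: series mostly up to about 46 µM; 100% = DMSO wells and 0% = empty wells without cells.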 To be noted: Potency: viability. Put shortly: as §1
Assay [6] can be described thus: Quantitative highthroughput screen to assess conditional lethalithy of SEM cells grown in Human Plasma-Like Medium with dialyzed fetal bovine serum (HPLM+ds) (AID 1963882). Also: nearly all actives have a fitted effect of over 35% in size. As to viability: series mostly up to about 46 µM. Put shortly:
as §1

The nature of assay [7]: Quantitative highthroughput screen to assess conditional lethalithy of SEM cells grown in RPMI1640 with unreated serum (RPMI+s) (AID 1963883). Also: nearly all actives have a fitted effect of over 35% in size.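 As to viability: 100% = DMSO wells and 0% = empty wells without cells.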 The procedure, abridged: as §1
Assay [8] is described as follows: Quantitative highthroughput screen to assess conditional lethalithy of SEM cells grown in RPMI1640 with dialyzed fetal bovine serum (RPMI+ds) (AID 1963884). Also: nearly all actives have a fitted effect of over 35% in size.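 As to viability: series mostly up to about 46 µM; 100% = DMSO control wells and 0% = empty wells without cells.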 The procedure, abridged: as §1
Assay [9] is described as follows: Cellular viability qHTS for adrenocortical cancer (ACC) cell line SW-13 (AID 1963989). Also: nearly all actives have a fitted effect of over 65% in size.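 As to activity (max response): cells grown in serum-free medium with ITS supplement; % is scaled to controls: 0 for no effect and ±100 for the full control effect.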 To be noted: SW-13 ACC cells viability, CellTiter-Glo, 48 h; activity (max response): hits give low values. The procedure, abridged: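 IC50 and maximal-response values come from four-parameter logistic fits of titration data. SW-13 cells in serum-free medium received compounds (up to 46 uM final) for 48 h before CellTiter-Glo luminescence.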
(qHTS replaces the single test concentration by a dilution series.)

Assay [10] can be described thus: Quantitative highthroughput screen to assess conditional lethalithy of NOMO1 cells grown in RPMI1640 with untreated serum (RPMI+s) (AID 1963876). Also: nearly all actives have a fitted effect of over 35% in size.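 As to viability: 100% = DMSO wells and 0% = empty wells without cells.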 The procedure, abridged:
as §1

A short description of assay [11]: Cellular viability qHTS for adrenocortical cancer (ACC) cell line NCI-H295R (AID 1963990). Also: nearly all actives have a fitted effect of over 60% in size. The procedure, abridged:
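Adrenocortical carcinoma cells, suspended at 300 000 cells/mL in serum-free DMEM plus ITS, rested overnight before pin transfer of compound. After two days' incubation, ATP-dependent luminescence was recorded and curve-fitted.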
Potency is read from the fitted curve at half-maximal effect.

In the case of `CC=CC(=O)N(CC)c1ccccc1C`, the Potency result in assay [1], in [2], in assay [3], in [4], in [5] and in assay [6] was “inactive” in each case.
With `O=C(Nc1ccc(F)c(C(F)(F)F)c1)Nc1nnc(-c2ccncc2)s1`, the Potency entry in assay [1], in [2], in [3], in assay [4], in [5] and in assay [6] was “inactive” each time. For the same compound, the Potency entry in assay [7] and in assay [8] was “inactive” in each case. Besides, the activity (max response) in assay [9] is 4.96%.
As for `COc1ccc(CCC(=O)c2c(O)cc(O[C@@H]3O[C@H](CO)[C@@H](O)[C@H](O)[C@@H]3O[C@@H]3O[C@@H](C)[C@H](O)[C@@H](O)[C@@H]3O)cc2O)cc1O`, in [10], the Potency was 13200 nM (active). For the same compound, the Potency entry in assay [4], in assay [5], in assay [6], in assay [7] and in assay [8] was “inactive” throughout.
For the compound `C=C1C(=O)OC2C=C(C)CCC=C(C)CCC12` (configuration not stated), in assay [10], the Potency result is “inactive”. Further, the Potency in assay [8] is 23.5 µM (active).
With `CCCCCCCCCCCC1=C(O)C(=O)C=C(O)C1=O`, the Potency is 332 nM (active) in assay [10] and 3.32 µM (active) in assay [4]. Besides, the Potency result in [6] and in [11] was “inactive” throughout. For the same compound, the activity (max response) in assay [9] was -2.06%.
Regarding `O=C(Nc1ccccc1-c1cn2c(CN3CCNCC3)csc2n1)c1cnc2ccccc2n1`, the Potency result in assay [1] and in assay [2] was “inactive” throughout. Moreover, the Potency in assay [5] is 26.4 µM (active); in assay [6], 18.7 µM (active); in [7] it was 18.7 µM (active); in assay [8], 13.2 µM (active); in assay [9] it was 3.55 µM (active); in assay [11] it was 7080 nM (active).
On to `CC(O)=C(C#N)C(=O)Nc1ccc(C(F)(F)F)cc1`, for which the Potency result in assay [1], in assay [2], in assay [3] and in assay [5] was “inactive” in each case.
In the case of `COc1ncc(-c2ccc3nccc(-c4ccnnc4)c3c2)cc1NS(=O)(=O)c1ccc(F)cc1F`, the Potency in assay [10] is 105 nM (active); in assay [4] it was 2.09 µM (active); in assay [6] it was 0.469 µM (active); in assay [8] it was 0.372 µM (active); in [11], 28.2 nM (active).
Consider `COc1cc2nc(N3CCN(C(=O)C4COc5ccccc5O4)CC3)nc(N)c2cc1OC` (configuration not stated), for which the Potency entry in assay [10], in assay [4], in assay [5], in assay [6], in [7] and in assay [8] was “inactive” each time.
For the compound `CC(C)c1c(C(=O)Nc2ccccc2)c(-c2ccccc2)c(-c2ccc(F)cc2)n1CC[C@H](O)C[C@@H](O)CC(=O)O`, the Potency in [1] is 16.6 µM (active); in assay [2], 18.7 µM (active). Besides, the Potency result in assay [6] is “inactive”.
Turning to `CC(=O)N1CCN(c2ccc(OCc3nn(C)c(C)c3-c3cccc4c(CCCOc5cccc6ccccc56)c(C(=O)O)n(Cc5cccnc5)c34)cc2)CC1`, the Potency in [1] is 2.64 µM (active); in assay [2] it was 2.35 µM (active); in assay [3] it was 10.5 µM (active); in assay [5], 10.5 µM (active). Further, the Potency result in assay [6] and in assay [8] was “inactive” each time.
Consider `O=c1ccn([C@@H]2O[C@H](CO)[C@H](O)[C@@H]2F)c(=O)[nH]1`, for which the Potency entry in assay [1], in assay [2], in assay [3], in [4], in assay [5] and in [6] was “inactive” throughout. Further, the Potency result in [7] is “inactive”. Further, the activity (max response) in assay [9] is -7.29%.
On to `CCC(CC)[C@H](NC(C)=O)[C@@H]1[C@H](O)[C@@H](C(=O)O)C[C@@H]1N=C(N)N`, for which the Potency result in assay [1], in assay [2], in assay [4], in assay [5], in assay [6] and in [7] was “inactive” each time. For the same compound, in [8], the Potency entry is “inactive”.
With `OCc1ccccc1O[C@@H]1O[C@H](CO)[C@H](O)[C@H](O)[C@H]1O`, the Potency in assay [1] was 13.2 µM (active); in [2], 7.43 µM (active); in assay [4] it was 16.6 µM (active).
On to `C=CCc1cccc(C=NNC(=O)CN2CCN(Cc3ccccc3)CC2)c1O`, for which the Potency in [1] was 16.6 µM (active); in assay [2], 18.7 µM (active); in [3], 16.6 µM (active); in assay [4], 13.2 µM (active); in assay [5], 14.8 µM (active); in [6] it was 10.5 µM (active). Further, the Potency in assay [7] is 16.6 µM (active); in assay [8] it was 8.33 µM (active).
Regarding `O=c1[nH]c(=O)n([C@H]2C[C@@H](O)[C@@H](CO)O2)cc1I`, the Potency entry in assay [1] and in assay [4] was “inactive” each time. Further, the Potency was 11.8 µM (active) in assay [2] and 7.43 µM (active) in assay [6].
On to `O=C(O)C1=CO[C@@H](O[C@@H]2O[C@H](CO)[C@H](O)[C@H](O)[C@H]2O)[C@@H]2C(CO)=CC[C@H]12`, for which the Potency entry in [1], in assay [2], in [3], in assay [4], in assay [5] and in assay [6] was “inactive” throughout. Further, the Potency result in [7] and in assay [8] was “inactive” in each case.
For the compound `C[C@@H]1[C@H](C)CC[C@]2(C(=O)O)CC[C@]3(C)C(=CC[C@@H]4[C@@]5(C)C[C@@H](O)[C@H](O)[C@@](C)(CO)[C@H]5CC[C@]43C)[C@@H]12`, the Potency result in assay [1], in [2], in [3], in assay [4] and in [5] was “inactive” in each case.
Regarding `CO[C@H]1C=CO[C@@]2(C)Oc3c(C)c(O)c4c(O)c(c(C=NN5CCN(C)CC5)c(O)c4c3C2=O)NC(=O)C(C)=CC=C[C@H](C)[C@H](O)[C@@H](C)[C@@H](O)[C@@H](C)[C@H](OC(C)=O)[C@H]1C`, the Potency entry in assay [10] and in assay [8] was “inactive” throughout. Also, in assay [4], the Potency was 2.38 µM (active).
Turning to `CC(=O)OC1C(C)OC(Oc2c(-c3ccc(O)cc3)oc3cc(O)cc(O)c3c2=O)C(O)C1OC(C)=O` (configuration not stated), the Potency entry in assay [1], in [2], in [3], in assay [6], in assay [8] and in assay [11] was “inactive” each time.
Turning to `Cc1c2oc3c(C)ccc(C(=O)NC4C(=O)NC(C(C)C)C(=O)N5CCCC5C(=O)N(C)CC(=O)N(C)C(C(C)C)C(=O)OC4C)c3nc-2c(C(=O)NC2C(=O)NC(C(C)C)C(=O)N3CCCC3C(=O)N(C)CC(=O)N(C)C(C(C)C)C(=O)OC2C)c(N)c1=O` (configuration not stated) (I: TVP[Sar][NMeV] / II: TVP[Sar][NMeV]; ester I:1-I:C, II:1-II:C; linker I:N-II:N via Actinocin(9to1); configuration not given here), the Potency entry in [1], in [2], in assay [3], in assay [4], in [5] and in [6] was “inactive” each time. In addition, the Potency result in assay [7] and in [8] was “inactive” in each case. For the same compound, the results for the Potency in assay [9] and in assay [11] were 0.009 µM (active) and 802 nM (active), respectively.
